Laboratory results from PubChem BioAssay AID1159580 (chemical genetic matrix, 2015).
Out of some 5,500 compounds screened, about 2,000 (36%) were called active. Not shown: some 18% with an inconclusive outcome. Cut-off read from the data, not from the text of the source: active = normalized growth mostly below about 0.91 (no sharp cut-off); inconclusive = no clear call, values can overlap the other calls; inactive = mostly above about 0.92. The list shows a part of the results.

Test: chemical genetic growth profiling, strain panel (AID 1159580);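 note: tested at 20 µM; growth read once vehicle control cultures reached saturation at 30 °C; 1 = growth at the plate median or of vehicle wells; lower values mean less growth of the strain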
Conditions: S. cerevisiae deletion strains, growth OD

Measured: normalized growth

O=C(O)c1ccccc1Nc1cccc(C(F)(F)F)c1
active: locus YJR043C, strain POL32, active compounds read low 0.775 | locus YJR066W, strain TOR1, active compounds read low 0.00921 | locus YKL160W, strain elf1, active compounds read low 0.835 | locus YKR001C, strain vps1, active compounds read low 0.85 | locus YKR026C, strain gcn3, active compounds read low 0.79 | locus YKR091W, strain srl3, active compounds read low 0.826 | locus YLL001W, strain dnm1, active compounds read low 0.833 | locus YLL026W, active compounds read low 0.829 | locus YLL041C, strain sdh2, active compounds read low 0.803 | locus YLR027C, strain aat2, active compounds read low 0.865 | locus YLR113W, strain HOG1, active compounds read low 0.137 | locus YLR221C, strain rsa3, active compounds read low 0.838 | locus YLR258W, strain gsy2, active compounds read low 0.83 | locus YLR262C, strain YPT6 (second series), active compounds read low 0.634 | locus YLR320W, strain mms22, active compounds read low 0.833 | locus YLR330W, strain CHS5, active compounds read low 0.883 | locus YLR342W, strain FKS1 (second series), active compounds read low 0.713 | locus YLR342W, strain FKS1, active compounds read low 0.831 | locus YLR370C, strain arc18, active compounds read low 0.808 | locus YLR384C, strain iki3, active compounds read low 0.818 | locus YLR418C, strain cdc73, active compounds read low 0.729 | locus YML120C, strain ndi1, active compounds read low 0.842 | locus YMR058W, strain fet3, active compounds read low 0.824 | locus YMR125W, strain sto1, active compounds read low 0.835 | locus YMR129W, active compounds read low 0.812 | locus YMR205C, strain PFK2, active compounds read low 0.81 | locus YMR231W, strain pep5, active compounds read low 0.817 | locus YNL071W, strain lat1, active compounds read low 0.849 | locus YNL183C, strain NPR1, active compounds read low 0.0159 | locus YNL209W, strain ssb2, active compounds read low 0.862 | locus YNL233W, strain BNI4, active compounds read low 0.852 | locus YNL307C, strain MCK1, active compounds read low 0.695 | locus YNL322C, strain KRE1 (second series), active compounds read low 0.801 | locus YNR049C, strain mso1, active compounds read low 0.813 | locus YOR001W, strain rrp6, active compounds read low 0.872 | locus YOR070C, strain gyp1, active compounds read low 0.848 | locus YOR080W, strain dia2, active compounds read low 0.847 | locus YOR083W, strain WHI5, active compounds read low 0.834 | locus YOR106W, strain vam3, active compounds read low 0.821 | locus YOR184W, strain ser1, active compounds read low 0.819 | locus YOR231W, strain MKK1, active compounds read low 0.105 | locus YOR265W, strain rbl2, active compounds read low 0.843 | locus YOR270C, strain vph1, active compounds read low 0.674 | locus YOR290C, strain snf2, active compounds read low 0.852 | locus YPL051W, strain arl3, active compounds read low 0.831 | locus YPL078C, strain atp4, active compounds read low 0.807 | locus YPL240C, strain hsp82, active compounds read low 0.836 | locus YPL256C, strain CLN2, active compounds read low 0.116
inactive: locus YJR075W, strain HOC1, active compounds read low 0.93 | locus YKL009W, strain mrt4, active compounds read low 0.896 | locus YKL068W, active compounds read low 0.99 | locus YKL085W, strain MDH1 (second series), active compounds read low 0.957 | locus YKL085W, strain MDH1, active compounds read low 0.957 | locus YKL190W, strain CNB1, active compounds read low 0.962 | locus YLR039C, strain RIC1, active compounds read low 0.808 | locus YLR058C, strain SHM2, active compounds read low 0.951 | locus YLR102C, strain apc9, active compounds read low 0.982 | locus YLR262C, strain YPT6, active compounds read low 0.821 | locus YLR268W, strain sec22, active compounds read low 0.914 | locus YLR357W, strain rsc2, active compounds read low 0.873 | locus YLR371W, strain rom2, active compounds read low 0.987 | locus YML016C, strain PPZ1, active compounds read low 0.991 | locus YML032C, strain rad52, active compounds read low 0.933 | locus YML124C, strain tub3, active compounds read low 0.97 | locus YMR078C, strain ctf18, active compounds read low 0.98 | locus YMR223W, strain ubp8, active compounds read low 0.945 | locus YMR307W, strain GAS1, active compounds read low 0.842 | locus YNL067W, strain RPL9B, active compounds read low 0.967 | locus YNL128W, strain TEP1, active compounds read low 1.01 | locus YNL153C, strain GIM3, active compounds read low 0.937 | locus YNL248C, strain rpa49, active compounds read low 0.921 | locus YNL250W, strain rad50, active compounds read low 0.994 | locus YNL271C, strain bni1, active compounds read low 0.982 | locus YNL298W, strain CLA4, active compounds read low 0.928 | locus YNR052C, strain pop2, active compounds read low 0.993 | locus YOL012C, strain htz1 0.909 | locus YOL147C, strain pex11, active compounds read low 0.975 | locus YOR061W, strain CKA2, active compounds read low 0.947 | locus YOR069W, strain VPS5, active compounds read low 0.991 | locus YOR136W, strain idh2, active compounds read low 0.983 | locus YOR144C, strain elg1, active compounds read low 0.978 | locus YOR316C, strain cot1, active compounds read low 0.988 | locus YPL106C, strain sse1, active compounds read low 0.968 | locus YPR119W, strain clb2, active compounds read low 0.988 | locus YPR141C, strain kar3, active compounds read low 0.99 | locus YPR163C, strain tif3, active compounds read low 0.952 | locus YPR167C, strain met16, active compounds read low 0.944 | strain wtn01, active compounds read low 0.954
